# PubChem BioAssay (EPA / NIEHS)
# Records with an inconclusive call do not appear. Active and inactive are the calls of the source. Rule for the calls, unless noted: active = hit-call score of the fitted dose curve at least 0.9, where 1 is the maximum; inactive = score below 0.9.
# What was measured:
# [1] = CCTE_Shafer_MEA_acute_interburst_interval_mean: CCTE's Neural Acute Assay for Mean Interburst Interval, Shafer Lab (AID 2284016);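 note: percent change of mean interburst interval versus each well's own pre-dose baseline; curves fitted for decrease in interburst interval relative to DMSO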
# Summary of the method: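 MEA recording of spontaneous network bursting in primary rat cortical cultures; mean interburst interval was compared before and after a 40-min compound exposure (0.03-40 uM) and expressed as percent change, relative to DMSO.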
# [2] = CCTE_Shafer_MEA_acute_burst_percentage_mean: CCTE's Neural Acute Assay for Percentage of Spikes in a Burst, Shafer Lab (AID 2284017);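 note: curve fitted for loss of signal so potency reflects decreased burst percentage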
# Summary of the method: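 Compounds were tested at 0.03-40 uM on primary rat cortical neuron networks grown over microelectrodes, with at least three wells per compound. Spontaneous firing was recorded for 40 min before and 40 min after dosing, and the change in burst percentage was computed per well.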
# [3] = CCTE_Shafer_MEA_acute_burst_percentage_std: CCTE's Neural Acute Assay for Standard Deviation of Burst Percentage, Shafer Lab (AID 2284018);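 note: fitted in the negative direction so actives lower burst percentage SD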
# Summary of the method: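 Rat primary cortical neurons on 48-well MEAs, DIV 13 or 15, 37 C. 40-min baseline then 40-min recording with compound (0.03-40 uM); well-level SD of per-electrode burst spike percentage, expressed as percent change from baseline.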
# [4] = CCTE_Shafer_MEA_acute_per_network_burst_spike_number_mean: CCTE's Neural Acute Assay for Average Number of Spikes in a Network Burst, Shafer Lab (AID 2284019)
# Summary of the method: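 Rat primary cortical neurons on 48-well MEA at DIV 13 or 15, 37 C; compounds 0.03-40 uM, at least three wells each. 40-min baseline then 40-min exposure recording; percent change in mean spikes per network burst.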
# [5] = CCTE_Shafer_MEA_acute_per_network_burst_spike_number_std: CCTE's Neural Acute Assay for Standard Deviation of Number of Spikes in a Network Burst, Shafer Lab (AID 2284020);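 note: fitted for decrease in spike-number SD versus DMSO so actives lower it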
# Summary of the method: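 Rat primary cortical neurons on 48-well MEA (16 electrodes/well), treated DIV 13 or 15 at 0.03-40 uM, ≥3 wells per compound. 40 min recordings at 37 C before and after dosing; value is percent change in network-burst spike-number SD, negative direction vs DMSO.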
# [6] = CCTE_Shafer_MEA_acute_per_network_burst_electrodes_number_mean: CCTE's Neural Acute Assay for Mean Number of Electrodes in a Network Burst, Shafer Lab (AID 2284021);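 note: curves fitted for decreases only so hits reduce electrodes per burst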
# Summary of the method: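 Rat primary cortical neurons on 16-electrode MEA wells were recorded 40 min at baseline on DIV 13 or 15, then 40 min after compound (0.03-40 uM), at 37 C. Value is percent change per well, fitted in loss direction versus DMSO.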
# [7] = CCTE_Shafer_MEA_acute_network_burst_percentage: CCTE's Neural Acute Assay for Percentage of Network Bursts, Shafer Lab (AID 2284022);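 note: curves fitted for loss so actives lower network burst percentage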
# Summary of the method: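 Primary rat cortical neurons on 16-electrode MEA wells, treated on DIV 13 or 15 with compound (0.03-40 uM); 40-min baseline and 40-min post-exposure recordings at 37 C. Value is percent change in spikes within network bursts versus baseline, DMSO negative control.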
# [8] = CCTE_Shafer_MEA_acute_cross_correlation_area: CCTE's Neural Acute Assay for Area of Cross Correlation, Shafer Lab (AID 2284024);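 note: area under pooled inter-electrode spike cross-correlation near zero lag as percent change from own baseline; curves fitted for loss of cross-correlation area so actives lower synchrony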
# Summary of the method: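 Primary rat cortical neurons on 48-well MEA plates (16 electrodes/well) were recorded 40 min at baseline on DIV 13 or 15, then 40 min with compound (0.03-40 uM) at 37 C; cross-correlation area expressed as percent change from baseline.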
# [9] = CCTE_Shafer_MEA_acute_cross_correlation_HWHM: CCTE's Neural Acute Assay for Cross Correlation at Half Width at Half Maximum, Shafer Lab (AID 2284026);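 note: percent change per well from pre-dose baseline in spike cross-correlogram half width; hits are a decrease in cross-correlogram half width relative to DMSO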
# Summary of the method: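 Primary rat cortical neurons on 16-electrode MEA wells; 40-min baseline on DIV 13 or 15, then 40-min recording with compound (0.03-40 uM) at 37 C. HWHM of spike cross-correlogram expressed as percent change from baseline per well, DMSO reference.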
# [10] = CCTE_Shafer_MEA_acute_synchrony_index: CCTE's Neural Acute Assay for Synchrony, Shafer Lab (AID 2284027);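 note: fitted for loss of signal so actives lower synchrony relative to DMSO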
# Summary of the method: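 Readout is percent change in the unitless network synchrony index (0 low, 1 high) between a 40-min baseline and a 40-min recording in compound. Cultures were primary rat cortical neurons on MEAs, treated at 0.03-40 uM on DIV 13 or 15.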
# [11] = CCTE_Shafer_MEA_acute_AB: CCTE's Alamar Blue Assay for Cytotoxicity in the Neural Acute Assay, Shafer Lab (AID 2284069; active = hit-call score of the fitted dose curve at least 0.9, where 1 is the maximum;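 note: active compounds lower the viability signal compared with DMSO wells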)
# Summary of the method: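 Cytotoxicity endpoint for acute MEA exposures of primary rat cortical neurons on day 13 or 15. Resazurin reduction is read fluorescently at 544/590 nm, with DMSO as the negative-control baseline.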
# [12] = CCTE_Shafer_MEA_acute_LDH: CCTE's Lactate Dehydrogenase Assay for Cytotoxicity in the Neural Acute Assay, Shafer Lab (AID 2284086; active = hit-call score of the fitted dose curve at least 0.9, where 1 is the maximum;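 note: active means LDH release rises above DMSO vehicle level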)
# Summary of the method: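 Rat cortical neurons cultured on microelectrode arrays; baseline 40-min recording, compound added, second 40-min recording; medium then sampled for released LDH (colorimetric kit, 490 nm). DMSO = negative control.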
# [13] = read-out: Monokine induced gamma interferon (MIG), CXCL9 (gene 4283); assay: BSK_KF3CT_MIG: BioMAP Diversity Plus: KF3CT Assay for Monokine induced gamma interferon (MIG) Biomarker Activity (AID 2284248); settings: primary human keratinocytes with fibroblasts
# Summary of the method: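 Human keratinocyte plus foreskin fibroblast primary co-culture dosed with test chemical for 24 h; MIG level measured by ELISA and fitted in the positive direction against DMSO as baseline.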
# [14] = read-out: Collagen I, COL1A1 (gene 1277); assay: BSK_hDFCGF_CollagenI: BioMAP Diversity Plus: hDFCGF Assay for Collagen I Biomarker Activity (AID 2284250); settings: primary human foreskin fibroblasts
# Summary of the method: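 Human skin primary fibroblasts dosed with test chemical, harvested at 24 h, Collagen I quantified by ELISA; parallel SRB staining (0.1% SRB after 10% TCA fixation, 560 nm) tracked cytotoxicity.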
# [15] = read-out: Interferon-inducible T-cell alpha chemoattractant (ITAC), CXCL11 (gene 6373); assay: BSK_hDFCGF_ITAC: BioMAP Diversity Plus: hDFCGF Assay for Interferon-inducible T-cell alpha chemoattractant (ITAC) Biomarker Activity (AID 2284251); settings: primary human foreskin fibroblasts
# Summary of the method: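 Primary human foreskin fibroblasts (hDFCGF system) treated for 24 h; I-TAC quantified by ELISA. Gain-direction fitting versus DMSO; parallel SRB staining of total protein flagged overt cytotoxicity.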
# [16] = read-out: Plasminogen activator inhibitor-1 (PAI1), SERPINE1 (gene 5054); assay: BSK_KF3CT_PAI1: BioMAP Diversity Plus: KF3CT Assay for Plasminogen activator inhibitor-1 (PAI1) Biomarker Activity (AID 2284252); settings: primary human keratinocytes with fibroblasts
# Summary of the method: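 ELISA read-out of PAI-1 taken 24 h after chemical treatment of a human skin primary co-culture of keratinocytes and foreskin fibroblasts. Increases over DMSO-treated wells defined activity.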
# [17] = read-out: Interleukin-8 (IL8), CXCL8 (gene 3576); assay: BSK_KF3CT_IL8: BioMAP Diversity Plus: KF3CT Assay for Interleukin-8 (IL8) Biomarker Activity (AID 2284254); settings: primary human keratinocytes with fibroblasts
# Summary of the method: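 Human primary keratinocyte plus foreskin fibroblast co-culture dosed with test chemicals; IL-8 measured by ELISA 24 h after dosing. Activity fitted in the positive direction relative to DMSO negative control.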
# [18] = read-out: Intercellular Adhesion Molecule 1 (ICAM1), ICAM1 (gene 3383); assay: BSK_BE3C_ICAM1: BioMAP Diversity Plus: BE3C Assay for Intercellular Adhesion Molecule 1 (ICAM1) Biomarker Activity (AID 2284278); settings: primary human bronchial epithelial cells;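 note: cell-surface ICAM-1 protein level quantified by ELISA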
# Summary of the method: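 Human primary bronchial epithelial cultures; compound added; 24 h incubation; cell-surface ICAM-1 measured by ELISA; signal increase fitted relative to DMSO negative control.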
# [19] = read-out: Interferon-inducible T-cell alpha chemoattractant (ITAC), CXCL11 (gene 6373); assay: BSK_BE3C_ITAC: BioMAP Diversity Plus: BE3C Assay for Interferon-inducible T-cell alpha chemoattractant (ITAC) Biomarker Activity (AID 2284279); settings: primary human bronchial epithelial cells
# Summary of the method: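 The assay measures I-TAC levels by ELISA in human primary bronchial epithelial cell cultures 24 hours after chemical treatment. Values reflect signal increase over the DMSO baseline.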
# [20] = read-out: Interleukin-8 (IL8), CXCL8 (gene 3576); assay: BSK_BE3C_IL8: BioMAP Diversity Plus: BE3C Assay for Interleukin-8 (IL8) Biomarker Activity (AID 2284280); settings: primary human bronchial epithelial cells
# Summary of the method: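 Primary human bronchial epithelial cells (BE3C system) exposed 24 h; IL-8 measured by ELISA and fitted in positive direction versus DMSO. Overt cytotoxicity assessed by SRB total-protein staining in parallel cultures.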
# [21] = read-out: Epidermal growth factor receptor (EGFR), EGFR (gene 1956); assay: BSK_BE3C_EGFR: BioMAP Diversity Plus: BE3C Assay for Epidermal growth factor receptor (EGFR) Biomarker Activity (AID 2284281); settings: primary human bronchial epithelial cells
# Summary of the method: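 Human primary bronchial epithelial cells (BE3C system) dosed with chemicals; EGFR measured by ELISA at 24 h, fitted in the positive direction relative to DMSO. Cytotoxicity tracked in parallel cultures by SRB total-protein staining.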
# KRT18 (gene 3875) = assay: BSK_BE3C_Keratin818: BioMAP Diversity Plus: BE3C Assay for Keratin 818 Biomarker Activity (AID 2284282); settings: primary human bronchial epithelial cells
# Summary of the method: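 Chemicals are added to human lung bronchial epithelial primary cells (BE3C system) and incubated 24 h. Keratin 8/18 is then measured by ELISA, with parallel SRB total-protein staining gauging overt cytotoxicity.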
# [22] = read-out: Matrix Metallopeptidase 9 (MMP9), MMP9 (gene 4318); assay: BSK_BE3C_MMP9: BioMAP Diversity Plus: BE3C Assay for Matrix Metallopeptidase 9 (MMP9) Biomarker Activity (AID 2284283); settings: primary human bronchial epithelial cells
# Summary of the method: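 Human primary bronchial epithelial cells in the BE3C system were dosed with compound for 24 h. MMP-9 was measured by ELISA, and the positive-direction response was fitted relative to DMSO as baseline. Parallel SRB staining gauged cytotoxicity.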
# [23] = read-out: Plasminogen activator inhibitor-1 (PAI1), SERPINE1 (gene 5054); assay: BSK_CASM3C_PAI1: BioMAP Diversity Plus: CASM3C Assay for Plasminogen activator inhibitor-1 (PAI1) Biomarker Activity (AID 2284284); settings: primary human coronary artery smooth muscle cells;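 note: PAI-1 protein level measured by ELISA 24 h after dosing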
# [24] = read-out: Monocyte Chemoattractant Protein-1 (MCP1), CCL2 (gene 6347); assay: BSK_hDFCGF_MCP1: BioMAP Diversity Plus: hDFCGF Assay for Monocyte Chemoattractant Protein-1 (MCP1) Biomarker Activity (AID 2284285); settings: primary human foreskin fibroblasts
# Summary of the method: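 Human foreskin fibroblasts (hDFCGF system) were exposed to compound and secreted MCP-1 was measured by ELISA after 24 hours. Activity was fitted relative to DMSO. Cytotoxicity was checked by SRB total-protein staining in parallel cultures.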
# [25] = read-out: Intercellular Adhesion Molecule 1 (ICAM1), ICAM1 (gene 3383); assay: BSK_hDFCGF_ICAM1: BioMAP Diversity Plus: hDFCGF Assay for Intercellular Adhesion Molecule 1 (ICAM1) Biomarker Activity (AID 2284287); settings: primary human foreskin fibroblasts
# Summary of the method: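 Primary human foreskin fibroblasts (hDFCGF system) dosed with chemical; ICAM-1 quantified by ELISA at 24 h relative to DMSO. Parallel SRB total-protein staining to assess overt cytotoxicity.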
# [26] = read-out: TIMP metallopeptidase inhibitor 2 (TIMP2), TIMP2 (gene 7077); assay: BSK_hDFCGF_TIMP2: BioMAP Diversity Plus: hDFCGF Assay for TIMP metallopeptidase inhibitor 2 (TIMP2) Biomarker Activity (AID 2284289); settings: primary human foreskin fibroblasts
# Summary of the method: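 Primary human foreskin fibroblasts in the hDFCGF system, dosed for 24 h; TIMP-2 level measured by ELISA, fitted in the positive direction against DMSO; cytotoxicity checked in parallel by sulforhodamine B total protein staining.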
# [27] = read-out: Thrombomodulin, THBD (gene 7056); assay: BSK_LPS_Thrombomodulin: BioMAP Diversity Plus: LPS Assay for Thrombomodulin Biomarker Activity (AID 2284296); settings: primary human HUVEC with PBMC
# Summary of the method: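 Human umbilical vein endothelial cells co-cultured with PBMC and stimulated with LPS; cell-surface thrombomodulin measured by ELISA 24 hours after compound. Gain or loss versus DMSO; cytotoxicity checked by SRB staining in parallel cultures.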
# CD69, CD69 (gene 969) = assay: BSK_LPS_CD69: BioMAP Diversity Plus: LPS Assay for CD69 Biomarker Activity (AID 2284303); settings: primary human HUVEC with PBMC
# Summary of the method: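 Human umbilical vein endothelial cells co-cultured with PBMC under LPS stimulation, chemical exposure 24 h; cell-surface CD69 measured by ELISA and fitted in the positive direction versus DMSO.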
compound,measurement,setting,value
CCCC[N+](CCCC)(CCCC)CCCC,AC50,[1],9.27 µM (active)
same,AC50,[2],9.71 µM (active)
same,AC50,[3],23.2 µM (active)
same,outcome,[4],inactive
same,AC50,[5],5.6 µM (active)
same,outcome,[6],inactive
same,AC50,[7],6.81 µM (active)
same,AC50,[8],0.00953 µM (active)
same,AC50,[9],2.98 µM (active)
same,AC50,[10],9.18 µM (active)
same,outcome,[11],inactive
same,outcome,[12],inactive
same,outcome,[13],inactive
same,outcome,[14],inactive
same,outcome,[15],inactive
same,outcome,[16],inactive
same,outcome,[17],inactive
same,outcome,[18],inactive
same,outcome,[19],inactive
same,outcome,[20],inactive
same,outcome,[21],inactive
same,outcome,KRT18 (gene 3875),inactive
same,outcome,[22],inactive
same,outcome,[23],inactive
same,outcome,[24],inactive
same,outcome,[25],inactive
same,outcome,[26],inactive
same,outcome,[27],inactive
same,outcome,"CD69, CD69 (gene 969)",inactive
